Compound activity as filed in PubChem BioAssay.
PINK1 modulator = changes PINK1 expression; AID 624263; 410,000 tested, 0.2% active; Potency, µM (top dose mostly 76.6 µM), usual class: activators; PINK1 immunofluorescence, high-content cytometry, 24 h; active = well fitted activation curve with a large enough effect; inconclusive = small, poorly fitted or top-dose-only effect; cell line not stated here; note: nearly all actives have a fitted effect of over 65% in size
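PINK1 protein, normally rapidly degraded, was detected by immunofluorescence after 24 hour compound treatment of a stable cell line. Titration data (5 concentrations) came from laser-scanning cytometry, with CCCP-treated wells as controls.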
Vif-A3G inh = blocks the Vif interaction with human APOBEC3G; Q9HC16; HeLa A3G-eYFP + Vif (tagged APOBEC3G with the HIV-1 protein that degrades it), YFP fluorescence, overnight; Potency, µM (titrated, usually from 46.1 µM), actives largely listed as inhibitors; 410,000 tested, 0.076% active; note: nearly all actives have a fitted effect of over 60% in size
Target sequence (Q9HC16 whole entry, looked up): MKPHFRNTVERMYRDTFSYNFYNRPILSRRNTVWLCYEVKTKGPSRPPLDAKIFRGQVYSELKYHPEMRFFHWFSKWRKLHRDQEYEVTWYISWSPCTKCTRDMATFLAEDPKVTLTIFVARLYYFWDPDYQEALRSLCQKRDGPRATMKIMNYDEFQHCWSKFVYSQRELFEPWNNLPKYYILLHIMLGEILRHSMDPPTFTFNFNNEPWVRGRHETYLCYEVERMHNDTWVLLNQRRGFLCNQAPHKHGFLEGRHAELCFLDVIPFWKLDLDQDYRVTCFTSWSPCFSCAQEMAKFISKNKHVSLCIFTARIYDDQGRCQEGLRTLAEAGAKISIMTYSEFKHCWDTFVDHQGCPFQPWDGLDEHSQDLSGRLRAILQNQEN
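HeLa cells stably expressing Vif and C-terminally eYFP-tagged A3G, seeded overnight at 37 deg C, then exposed to compound by pintool overnight at 37 deg C. Rise in yellow fluorescence (Ex 488/Em 500-530, Acumen) marks blocked Vif-driven A3G degradation.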
Vif-APOBEC3F blk = blocks the Vif interaction with APOBEC3F | HeLa A3F-eYFP + Vif (tagged APOBEC3F with the HIV-1 protein that degrades it), YFP fluorescence increase | Potency, µM (series often up to 46.1 µM) | 390,000 tested, 0.2% active; note: nearly all actives have a fitted effect of over 65% in size
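HeLa cells stably expressing A3F-eYFP plus Vif, plated and incubated overnight at 37 deg C, then exposed to compounds overnight at 37 deg C. Blocked degradation read as raised yellow fluorescence (Ex 488/Em 500-530).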
TRPML1 agonist = human mucolipin-1 channel agonism. Q9GZU1. TRPML1-expressing cells, Ca2+ dye fluorescence, FDSS. activation, % (concentration not given with the values). 410,000 tested, 0.12% active; in the data active = activation above about 50%; inconclusive = mostly about 30% to 49%
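Cells: TRPML1-DL, 1X Tet inducer, ~16 h at 37 degrees C/5% CO2. Dye: ABD Ca8 no-wash + quencher, 45-90 min RT. Read: 10 s baseline, compound add, 110 s agonist phase; 54-4 EC80 (4uM final), 110 s antagonist phase.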
TRPML1 blocker = inhibitors of human TRPML1 channel; Q9GZU1; TRPML1-inducible cells, Ca2+ dye fluorescence, FDSS; stronger effect = lower value; inhibition of EC80 agonist-evoked calcium signal; activity change, negative = inhibition, % (concentration not given with the values); 390,000 tested, 0.02% active; in the data active = activity change below about -50%; inconclusive = between about -30% and that limit;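 note: stimulus is agonist 54-4 at its EC80 concentration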
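TRPML1-DL cells, Tet-induced overnight (~16 h, 37 °C) at 1,500 cells/well, were loaded with Ca8 no-wash dye plus quencher for 45-90 min at room temperature. Compounds were pinned during FDSS kinetic reading; agonist 54-4 at EC80 (4 uM final) then added.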
Of the large screens only hits and unclear results are named; the others gave an inactive call. This is a sample that favours compounds with a hit; in the whole collection about 0.52% have one here. Unless noted, calls come from the whole dose curve; as a rule, active = well fitted curve in the direction sought with a large enough effect; inconclusive = small, poorly fitted or top-dose-only effect, or another doubt; inactive = no such curve, though single readings can be large; an effect the other way counts as inactive or inconclusive.

Cc1cc(Cl)ccc1OCC(=O)Nc1ccccc1N1CCOCC1	TRPML1 agonist 75.5
CC(=O)c1ccc(Nc2c([N+](=O)[O-])ccc3nonc23)cc1	none
CN(C)c1ccc(/C=C/C(=O)c2ccc3c(c2)OCO3)cc1	Vif-A3G inh inconclusive, Vif-APOBEC3F blk inconclusive, TRPML1 agonist 83.9
O=C(/C=C/c1cccc(O)c1)c1cccnc1	none
CCN(CC)CCN(C(=O)c1ccc2c(c1)CCCC2)c1nc2ccc(F)cc2s1	PINK1 modulator inconclusive
CCN1CC=C2C(C1)C(c1ccc(Cl)s1)C(C#N)=C(N)C2(C#N)C#N (centres undefined)	PINK1 modulator 6.31µM, Vif-APOBEC3F blk inconclusive
CCNc1ccc(Br)cc(C(=O)/C=C/c2ccccc2Cl)c1=O	Vif-A3G inh 10µM, Vif-APOBEC3F blk inconclusive
COC(=O)c1[nH]c2c(c1C(=O)OC)CCc1ccccc1-2	Vif-APOBEC3F blk 8.9µM
COc1ccccc1CC(=O)Nc1ccccc1O	none
CCc1noc(C)c1C(=O)N1CCSC1=Nc1cccc(Cl)c1C	PINK1 modulator inconclusive
CCc1c(C)nc2ncnn2c1N1CCC(C(=O)Nc2ccc(C)cc2)CC1	PINK1 modulator inconclusive
O=C1c2ccccc2C(=O)c2c(/C=C/N3CCCCC3)ccnc21	Vif-A3G inh inconclusive, Vif-APOBEC3F blk 22.4µM
Cc1ccc2c(c1)Sc1c(ccc3ccccc13)N2	Vif-A3G inh inconclusive, Vif-APOBEC3F blk 22µM
COc1ccc(OC)c(/C=C2/Sc3ccccc3C2=O)c1	TRPML1 agonist 54
OC[C@@H](O)[C@@H](O[C@H]1O[C@H](CO)[C@@H](O)[C@H](O)[C@H]1O)[C@H](O)[C@@H](O)CO	none
O=C(N/N=C/c1cc([N+](=O)[O-])ccc1N1CCNCC1)c1ccc([N+](=O)[O-])cc1	none
O=C1/C(=C/c2ccc(O)cc2)SC(=S)N1Cc1cccnc1	PINK1 modulator 35µM, Vif-APOBEC3F blk inconclusive
COc1ccccc1Cc1c(-c2ccc(OC)c(OC)c2)nc2ccc(Br)cn12	PINK1 modulator 14.1µM (no result: Vif-APOBEC3F blk, TRPML1 blocker)
Cc1cc2ccccn2c1C(=O)c1ccc([N+](=O)[O-])o1	PINK1 modulator inconclusive, Vif-A3G inh inconclusive, Vif-APOBEC3F blk 11.2µM
CCn1c(O)c(/C=N/N=C/c2ccc(OC)cc2)c2cc(C3=NNC(=O)CC3)ccc21	PINK1 modulator inconclusive, Vif-A3G inh inconclusive, Vif-APOBEC3F blk 4.47µM
CCS(=O)(=O)N1CCC(C(=O)NCCc2ccc(OC)c(OC)c2)CC1	PINK1 modulator 10µM
Cc1onc(-c2ccccc2)c1C(=O)NNC(=S)NC(=O)c1ccc(Cl)cc1Cl	TRPML1 agonist 91.1
Cc1ccc(N2CC(C(=O)Nc3ccc(C)c(S(=O)(=O)N(C)C)c3)CC2=O)cc1 (centres undefined)	none
Cc1sc2nc(CSc3nnnn3-c3ccc(Cl)cc3)[nH]c(=O)c2c1C	PINK1 modulator inconclusive, Vif-APOBEC3F blk 31.6µM
COc1ccccc1NC(=O)c1sc2ncn(CC(=O)Nc3ccccc3)c(=O)c2c1C	Vif-APOBEC3F blk 25.1µM
CNc1cc([N+](=O)[O-])ccc1N/C=C/C(=O)c1ccc2c(c1)OCO2	PINK1 modulator 14µM, Vif-APOBEC3F blk inconclusive
CCCCN1C(=O)/C(=C/C=C2/CC(C)(C)CN2C)SC1=S	Vif-A3G inh 3.55µM, Vif-APOBEC3F blk inconclusive, TRPML1 agonist 52.8
COc1ccc(S(=O)(=O)N2CCc3cc4c(cc3C2C)OCCCO4)cc1 (centres undefined)	TRPML1 blocker -50.8
O=c1[nH]c(=O)n(Cc2ccccc2)c2c1C(C(F)(F)F)(C(F)(F)F)N=C(c1ccco1)N2	none
Cc1cccc(C)c1NC(=S)NC(C)CCc1ccccc1 (centres undefined)	Vif-APOBEC3F blk 7.08µM
Cc1cc(=O)c(C(=O)Nc2cccc(C(=O)NC3CC3)c2)nn1-c1ccccc1	none
O=C1c2ccccc2-c2onc3ccc(NCCCn4ccnc4)c1c23	Vif-APOBEC3F blk inconclusive, TRPML1 agonist 74.5
CCN1C(=O)/C(=C/C=C2/Sc3ccccc3N2CCO)SC1=S	none
COc1ccccc1NC(=O)Cn1cnc2sc(C(=O)Nc3cc(OC)c(OC)c(OC)c3)c(C)c2c1=O	none
Cc1cc(C)c2nc(SCC(=O)N3CC(=O)Nc4ccccc43)c(C#N)cc2c1	Vif-A3G inh inconclusive, Vif-APOBEC3F blk inconclusive
Cc1ccc(S(=O)(=O)NCCCCCC(=O)Nc2c(C)n(C)n(-c3ccccc3)c2=O)cc1	none
COc1ccc(/C=N/NC(=O)c2cccnc2)cc1CSc1ccccn1	Vif-A3G inh 7.08µM
Cc1nn(C(=O)c2ccc(Cl)cc2)c(C)c1S(=O)(=O)N1CCCCCC1	none
Cc1cccc(C(=O)Oc2cccc3c(O)cccc23)c1	none
CN(C)c1ccc(/C=C/c2c[n+](C)cc3ccccc23)cc1	PINK1 modulator 45µM (no result: Vif-APOBEC3F blk, TRPML1 blocker)
C=CCc1cccc2cc(C(=O)NCc3cccnc3)c(=O)oc12	none (no result: PINK1 modulator)
O=C1/C(=C\c2ccc(O)c(O)c2)SC(=S)N1Cc1ccccc1	Vif-A3G inh 22µM, Vif-APOBEC3F blk inconclusive
Cc1nc2c3cc(Cl)ccc3n(CCN3CCCCC3)c2s1	PINK1 modulator 4µM
COCCCNc1c2c3c(cccc3[nH]c1=O)C(=O)c1ccccc1-2	TRPML1 agonist 112.6
Cc1c(C(=O)Nc2ccc3nc(N4CCOCC4)sc3c2)oc2ccccc12	TRPML1 agonist 54.7
Cn1cc(/C=C2\SC(=O)N(c3ccccc3)C2=O)c2ccccc21	PINK1 modulator inconclusive, Vif-APOBEC3F blk 7.9µM
COc1ccc(C(=O)C2CCCN(Cc3cccn3-c3ccc(Cl)cn3)C2)c(OC)c1 (centres undefined)	PINK1 modulator inconclusive
COc1ccc2nc(SCC(C)=O)c(C#N)cc2c1	Vif-A3G inh inconclusive, Vif-APOBEC3F blk 3.5µM
Cn1c(=O)c2sccc2n2c(CCC(=O)Nc3ccc(F)cc3)nnc12	none
CCCCN1C(=O)/C(=C/C=C2\Oc3ccccc3N2CC)SC1=S	PINK1 modulator inconclusive, Vif-A3G inh 1.58µM, TRPML1 agonist inconclusive
Cc1c2ccccc2nc2c(F)c(N(C)C)c(F)c(F)c12	Vif-A3G inh inconclusive, Vif-APOBEC3F blk 25µM
CNc1cc([N+](=O)[O-])ccc1N/C=C/C(=O)c1cccs1	none
Cc1cc(N2C(=O)C(O)=C(C(=O)c3cc4ccccc4o3)C2c2ccc(OC(C)C)cc2)no1 (centres undefined)	PINK1 modulator 28µM
Cn1c(=O)oc2cc(S(=O)(=O)NCc3ccc(F)cc3)ccc21	none
FC(F)(F)c1cnc(NNC(=S)Nc2ccc(Cl)cc2)c(Cl)c1	PINK1 modulator 11.2µM
CN1CCN(c2ncnc3c2ncn3[C@H]2CN(C)C[C@@H](CO)O2)CC1	none (no result: Vif-APOBEC3F blk, TRPML1 blocker)
CC(=O)ON(C(C)=O)c1ccc(/C=C2\C=Cc3ccccc32)cc1	none (no result: Vif-APOBEC3F blk, TRPML1 blocker)
Cc1cc(C)cc(N2C(=O)CSC23C(=O)N(CC(=O)NCCc2ccccc2)c2ccccc23)c1 (centres undefined)	none
COc1ccc(Br)cc1CNC(=O)CN1C(=O)CSc2ccc(S(=O)(=O)N3CCOCC3)cc21	none
NS(=O)(=O)c1ccc(NC(=O)c2ccc3c(c2)CCCC3)cc1	PINK1 modulator 39.8µM, Vif-APOBEC3F blk inconclusive
CCN(CC)CC(=O)Nc1ccc([N+](=O)[O-])cc1	none
